Assay outcomes (PubChem BioAssay)
IDE cell inh – inhibits human insulin-degrading enzyme in HEK cells; actives 0.41% (n = 320,000); AID 434962; inhibition, % at 5.59 µM; P14735; FAbetaB cleavage, fluorescence polarization;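 active means percent inhibition above the average of all tested compounds plus 3 SD, set per screening campaign, cut at about 16% in these data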;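 further: IDE supplied by intact live HEK cells; FP after avidin binding of uncleaved biotin substrate so inhibition keeps polarization high; 0% = DMSO wells and 100% = 60 µM reference IDE inhibitor Ii1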
SUMO Mot1 rescue – inhibitors of SUMOylation pathway: yeast Mot1-301 growth rescue; growth rescue, % at 18.8 µM; actives 1% (n = 320,000); S. cerevisiae Mot1-301 growth rescue, ATP luminescence, 38.5C; percent above DMSO median, 100 means doubled;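 active means every valid replicate shows activation above 250% relative to neutral control wells; inactive means the rest, any valid replicate at or below 250%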;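 further: OY570 slx delta 5 strain wells were the positive control but not used for scaling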
HDAC3 inh – inhibitors of human histone deacetylase 3; O15379; recombinant HDAC3, fluorogenic peptide/trypsin coupled, fluorescence; inhibition, % at 8.3 µM; actives 0.15% (n = 320,000); AID 2718; in the data active means inhibition above about 26%, passing the limit was not always enough
IDE cell activ – IDE (human) activation, cell-based | P14735 | AID 493087 | HEK cells, FAbeta-B cleavage, fluorescence polarization; 0% vehicle, 100% cell-free pure enzyme wells | actives 0.073% (n = 340,000) | activation, % at 5.96 µM;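 active means activation above the mean of all tested compounds plus 3 SD, set per screening campaign, cut at about 17% in these data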
LANA-H2A inh – blocks KSHV LANA binding to histone H2A/H2B; Q9QR71; cell-free LANA-H2A/H2B peptide, fluorescence polarization; inhibition, % (no concentration beside the values); actives 0.6% (n = 320,000); in the data active means inhibition mostly above about 10%, no sharp cut-off; inactive means mostly below about 6.7%
Target sequence (Q9QR71 whole entry, looked up): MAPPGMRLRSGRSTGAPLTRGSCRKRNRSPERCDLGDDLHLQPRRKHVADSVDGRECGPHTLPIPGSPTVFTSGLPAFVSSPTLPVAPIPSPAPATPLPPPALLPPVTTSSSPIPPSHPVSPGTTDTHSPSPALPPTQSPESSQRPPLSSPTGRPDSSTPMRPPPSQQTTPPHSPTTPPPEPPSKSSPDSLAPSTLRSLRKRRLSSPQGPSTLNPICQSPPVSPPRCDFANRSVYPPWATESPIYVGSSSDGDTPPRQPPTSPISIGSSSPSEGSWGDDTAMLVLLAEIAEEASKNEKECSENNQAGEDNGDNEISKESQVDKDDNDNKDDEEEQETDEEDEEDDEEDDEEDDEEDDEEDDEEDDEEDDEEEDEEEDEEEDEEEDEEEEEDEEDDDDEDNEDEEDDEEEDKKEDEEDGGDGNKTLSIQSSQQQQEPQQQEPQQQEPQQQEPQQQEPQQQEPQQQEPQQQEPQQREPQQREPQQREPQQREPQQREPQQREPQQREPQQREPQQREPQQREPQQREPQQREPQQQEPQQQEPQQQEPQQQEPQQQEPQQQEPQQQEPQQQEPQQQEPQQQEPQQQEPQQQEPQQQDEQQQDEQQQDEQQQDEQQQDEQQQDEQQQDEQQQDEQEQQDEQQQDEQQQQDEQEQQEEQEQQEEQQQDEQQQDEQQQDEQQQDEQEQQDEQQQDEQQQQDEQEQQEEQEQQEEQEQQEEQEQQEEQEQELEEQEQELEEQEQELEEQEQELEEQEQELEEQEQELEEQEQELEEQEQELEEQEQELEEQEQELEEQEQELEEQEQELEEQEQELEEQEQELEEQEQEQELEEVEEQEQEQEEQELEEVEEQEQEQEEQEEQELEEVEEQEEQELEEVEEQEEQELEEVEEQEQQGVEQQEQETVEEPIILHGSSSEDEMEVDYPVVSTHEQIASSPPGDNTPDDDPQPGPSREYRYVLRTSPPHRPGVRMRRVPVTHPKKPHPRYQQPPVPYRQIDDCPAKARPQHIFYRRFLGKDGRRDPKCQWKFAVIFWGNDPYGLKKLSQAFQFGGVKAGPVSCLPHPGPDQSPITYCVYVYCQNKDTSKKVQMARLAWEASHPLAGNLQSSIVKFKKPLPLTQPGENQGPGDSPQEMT
Yeast Mot1 SUMO – inhibits SUMO pathway, affecting Mot1-301 yeast growth. shares compounds with SUMO Mot1 rescue. S. cerevisiae Mot1-301 galactose growth, ATP luminescence, 24 h; -100 = growth of slx-deleted rescue strain. growth activity, percent, % at 42 µM. 2,300 tested, under 10 active;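 active means Signal drops as the depositor expects, and the fitted half-maximal dose is no more than ten times the top valid tested dose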;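 further: more negative values mean stronger growth rescue toward the control strain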
* hit, by the source's call; . = no result given; + = active, no number; [ ] = another dose, or the depositor's remark. Compounds with a hit are over-represented: about 2.1% of the library has one in this group of screens.

SMILES | IDE cell inh | SUMO Mot1 rescue | HDAC3 inh | IDE cell activ | LANA-H2A inh | Yeast Mot1 SUMO
COc1cccc(OCCNC(=O)c2cc(OC)c(OC)c(OC)c2)c1 | -6 | -11 | -7 | 2 | 0 | .
Cc1ccc(/C=C/C(=O)OCC(=O)N(CC(C)C)c2c(N)n(Cc3ccccc3)c(=O)[nH]c2=O)o1 | -2 | 812* | 3 | 6 | -2 | 0[21 µM]
CC(C)=CC(=O)N1CCCC(N2CCN(c3ccccc3C)CC2)C1 (stereo not given) | 1 | -9 | 3 | -1 | -6 | .
CCOC(=O)c1oc2c(c1C)C(=O)CCC2 | 1 | 934* | 0 | 2 | 0 | 0
CCCN1C(=O)c2ccc(C(=O)Nc3nccs3)cc2C1=O | 0 | 544* | -3 | 1 | 2 | 1
O=S(=O)(Nc1cccc2cn[nH]c12)c1ccc(F)cc1 | 0 | 790* | -1 | 4 | 0 | 1
Cc1ccc(N/N=C2/CCCNC2=O)cc1 | -3 | 528* | 2 | 1 | 8 | 0
O=C(C1CCN(C2CC(=O)N(c3cccc(Cl)c3)C2=O)CC1)N1CCCC1 (stereo not given) | -1 | 417* | 7 | -1 | -3 | -1
O=C1COc2cc(O)ccc21 | . | . | . | 3 | . | .
Cc1ccc(S(=O)(=O)N2CCC[C@H]2C(=O)OCCN2C(=O)c3ccccc3C2=O)cc1 | . | . | . | 5 | . | .
O=C(CSc1ncccc1C(=O)O)NC1CCCCC1 | -2 | 420* | 0 | 6 | 2 | 1
CCC(CC)C(=O)N1CCCC(c2nc(-c3cccs3)no2)C1 (stereo not given) | 6 | 503* | 2 | 6 | -3 | 1
Cn1c(=N)c(S(=O)(=O)c2ccc(F)cc2)cc2c(=O)n3ccccc3nc21 | 2 | -10 | -108 | -4 | -3 | .
Cc1cc(Br)ccc1NC(=O)C1CCN(C(=O)c2ccco2)CC1 | -4 | 0 | 1 | 3 | -1 | .
COc1cc(CN2CCC(Cc3ccccc3)CC2)cc(OC)c1OC | . | 32 | -3 | 10 | 1 | .
Nc1ccc(S(=O)(=O)NNC(=O)C(=O)NNc2ccccc2)cc1 | -3 | 405* | . | 3 | . | 0
COc1ccc(NC(=O)c2cccnn2)cc1 | -1 | -16 | -3 | -3 | 1 | .
Cc1cccc(C)c1NC(=O)CNC(=O)c1ccc(COc2ccccc2)o1 | 3 | 9 | 3 | -5 | 0 | .
COc1ccccc1NC(=O)NCCc1c[nH]c2ccccc12 | 4 | 840* | . | 1 | -6 | -1
COCCSc1nnc(NC(=O)CSc2ccccc2)s1 | -3 | 120 | 0 | -2 | -4 | .
Cc1nc(N2CCN(c3ccccn3)CC2)c2c(C)c(C(=O)N3CCN(c4ccccc4F)CC3)sc2n1 | 6 | 427* | 1 | 2 | 3 | 0
CCOc1ccc(N(CC(=O)N/N=C/c2ccccn2)S(=O)(=O)c2ccc(Cl)cc2)cc1 | . | -4 | 16 | -2 | -2 | .
CC(=O)Nc1ccc(S(=O)(=O)Nc2cccc(-c3ccc4nncn4n3)c2)cc1 | 0 | 528* | -7 | 5 | 0 | 0
COc1ccc(Br)c(C(=O)NNC(=O)c2ccc(NS(=O)(=O)c3cccs3)cc2)c1 | -5 | 11 | 0 | 2 | 0 | .
COc1ccc2c(C(=O)CN3CC(C)OC(C)C3)c[nH]c2c1 (stereo not given) | 5 | 390* | 5 | 4 | -2 | 0
SMILES | IDE cell inh | SUMO Mot1 rescue | HDAC3 inh | IDE cell activ | LANA-H2A inh | Yeast Mot1 SUMO
Cc1cccc(CCN2C(Nc3ccccc3)=NC[C@@H]2C)c1 | 6 | -21 | 5 | 5 | 0 | .
CCOC(=O)N1CCN(C(=O)c2ccc(OC)c(OC)c2)CC1 | 8 | + | 3 | 5 | -3 | 1
NC(=O)c1ccccc1NC(=O)c1ccc2ccccc2c1 | 5 | -8 | -1 | 5 | -1 | .
COc1ccc(NC(=O)COc2ccc(C)c(C)c2)cc1S(=O)(=O)N1CCCCC1 | 0 | -9 | -2 | 1 | 2 | .
CCNC(=S)N/N=C1\CCCCc2ccccc21 | 10 | -4 | -1 | 0 | 2 | .
Cc1c(NC(=O)c2ccc(N(Cc3ccccc3)S(C)(=O)=O)cc2)c(=O)n(-c2ccccc2)n1C | 11 | 2 | -2 | -5 | 0 | .
O=C(CN1CCN(c2ccc(F)cc2)CC1)NCc1ccc(Cl)cc1 | -1 | -4 | 2 | 5 | -2 | .
Cc1nc(N2CCN(c3ccccc3)CC2)[nH]c(=O)c1C | 4 | -15 | 6 | 3 | -6 | .
O=C(NCc1ccc(F)cc1)C1CCCN1C(=O)Nc1cccc(F)c1 (stereo not given) | 0 | -5 | -3 | 3 | 0 | .
O=C(NCc1cccs1)c1ccc(CS(=O)(=O)c2ccc(Cl)cc2)o1 | 1 | -16 | -2 | 8 | 3 | .
COc1ccccc1NC(=O)CSc1n[nH]c(-c2ccco2)n1 | . | . | . | 1 | . | .
CCOC(=O)c1ccc(-n2c(CCC(=O)O)ccc2-c2ccc(F)cc2)cc1 | 1 | -9 | -5 | 5 | -9 | .
COC(=O)C1=C(C)N(Cc2ccccc2)C(=S)N[C@H]1c1cccc(F)c1 | 4 | 584* | 8 | 3 | -2 | 1
O=C(Nc1nc2ccccc2[nH]1)Nc1ccccc1F | -2 | -9 | 2 | -2 | -1 | .
C[C@]12CS(=O)(=O)C[C@H]1SC(=S)N2c1ccccc1 | 5 | -6 | 0 | 6 | 6 | .
Cn1cnc2cc(NC(=O)c3ccc(Cl)cc3)ccc21 | 1 | 7 | 10 | 1 | -1 | .
CCOc1ccc(/C=N/NS(=O)(=O)c2ccc(C)cc2)cc1OC | . | + | -4 | 2 | -3 | 2
CS(=O)(=O)N(Cc1nc(-c2ccc(F)cc2)no1)c1ccccc1Cl | -4 | 22 | 5 | -2 | -3 | .
NNc1nc2sc3c(c2c(=O)n1-c1ccccc1)CCCC3 | 0 | 639* | 6 | -4 | -5 | 0
CS(=O)(=O)c1ccc(Cl)c(C(=O)O)c1 | 2 | 608* | 3 | 2 | -5 | 0
COc1cccc(/C=c2\s/c(=C/C(=O)c3ccc(C)cc3)[nH]c2=O)c1OC | -2 | 32 | 5 | -5 | 3 | .
O=C(CSc1nnc(CNC(=O)c2ccccc2F)o1)NCCc1ccccc1 | 0 | + | -2 | 4 | 2 | 1
O=C(CCNC(=O)c1ccccc1)Nc1cccnc1 | -1 | 455* | 0 | 3 | -2 | 1
